# A selection: hits, their analogues and other compounds. The true share with any hit is near 10%.
# GPT2 inhibitor: blocks human glutamate pyruvate transaminase 2; AID 1671188; Potency, µM (series often up to 57.7 µM), for the others: at the highest dose activity change, negative = inhibition, actives largely listed as inhibitors; Q8TD30; Recombinant GPT2, coupled pyruvate oxidase/HRP Amplex Red fluorescence; 100,000 compounds, 0.25% hits; also: % is scaled to controls: 0 for no effect and ±100 for the full control effect; nearly all actives have a fitted effect of over 60% in size
# Target sequence (Q8TD30 whole entry, looked up): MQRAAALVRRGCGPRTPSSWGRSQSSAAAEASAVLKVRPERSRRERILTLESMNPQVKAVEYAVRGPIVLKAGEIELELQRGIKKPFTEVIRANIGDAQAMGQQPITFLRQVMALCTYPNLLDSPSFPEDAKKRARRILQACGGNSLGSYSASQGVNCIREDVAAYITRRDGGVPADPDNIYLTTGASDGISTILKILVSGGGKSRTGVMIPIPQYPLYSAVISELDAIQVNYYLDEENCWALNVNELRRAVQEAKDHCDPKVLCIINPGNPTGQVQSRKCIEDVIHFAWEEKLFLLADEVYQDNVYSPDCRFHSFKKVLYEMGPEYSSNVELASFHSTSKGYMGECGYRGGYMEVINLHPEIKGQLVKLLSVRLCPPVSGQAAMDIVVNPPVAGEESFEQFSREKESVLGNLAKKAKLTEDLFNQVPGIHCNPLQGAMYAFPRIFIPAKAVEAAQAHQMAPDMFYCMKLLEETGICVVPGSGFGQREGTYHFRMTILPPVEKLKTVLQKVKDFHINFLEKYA
#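 GPT2 10ng/uL, a-KG 250uM, L-Ala 2mM, HEPES pH7.5 + 0.0001% Tween; 30 min RT. Then Amplex mix (PO/HRP/ThPP), 30 min RT dark, fluorescence. AOA 50uM used as positive control.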
# HEK293 tox: cytotoxic compounds in HEK 293 cells | Potency, µM (doses to about 115 µM), for inactives: top-dose activity change, negative = cytotoxicity, most hits filed as inhibitors | HEK 293 viability, ATP luminescence (CellTiter-Glo), 48-72 h | AID 1345083 | 94,000 compounds, 6.6% hits; also: % is scaled to controls: 0 for no effect and ±100 for the full control effect; nearly all actives have a fitted effect of over 60% in size
#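 Viability of HEK 293 cells, plated at 250 cells/well, was judged by cellular ATP after compound treatment for 48 or 72 hr. Luminescence was imaged 10 min after CellTiter-Glo addition at room temperature.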
# Luciferase inh: blocks purified firefly luciferase enzyme activity; P08659; purified P. pyralis luciferase, luminescence, biochemical; Potency, µM (highest dose often 115 µM), most hits filed as inhibitors; 76,000 compounds, 2.5% hits; AID 1347043; also: % is scaled to controls: 0 for no effect and ±100 for the full control effect; nearly all actives have a fitted effect of over 65% in size
#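 Inhibitors were tested against purified firefly luciferase in a biochemical, low-substrate format (both substrates at 10uM) and luminescence measured with a CCD imager.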
# NPR1 antag: human Npr1 receptor antagonism. P16066. Potency, µM (titrated, usually from 46.3 µM), without a hit: at the highest dose activity change, negative = inhibition, hits mostly inhibitors. 76,000 compounds, 1.6% hits. HEK293 hNpr1 GloSensor cGMP, ANP-stimulated luminescence; calls by dose curve; also: % is scaled to controls: 0 for no effect and ±100 for the full control effect; nearly all actives have a fitted effect of over 60% in size
#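 HEK293 cells stably expressing human Npr1 and cGMP GloSensor pGS-40F, loaded 2 h with 2% GloSensor reagent, given compound 30 min at room temperature. Luminescence read before and 20 min after 0.1 nM hNppA.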
# 3T3 cytotox: NIH 3T3 cell cytotoxicity | AID 1345082 | NIH 3T3 viability, CellTiter-Glo ATP luminescence, 48-72 h | Potency, µM (highest dose often 96.7 µM), without a hit: top-dose activity change, negative = cytotoxicity, most hits filed as inhibitors | 94,000 compounds, 4.3% hits; also: % is scaled to controls: 0 for no effect and ±100 for the full control effect; nearly all actives have a fitted effect of over 55% in size
#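 Cytotoxicity was measured by CellTiter-Glo ATP luminescence after 48 or 72 h compound exposure at 37 °C. Mouse NIH 3T3 fibroblasts were seeded at 400 cells/well and dosed by 23 nL pin transfer.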
# Npr1 antag conf: confirmation of human Npr1 natriuretic peptide receptor antagonists; shares compounds with NPR1 antag; HEK293 hNpr1 cGMP GloSensor luminescence, ANP-stimulated; Potency, µM (top dose mostly 57.6 µM), inactives show top-dose activity change, negative = inhibition, most hits filed as inhibitors; 1,400 compounds, 76% hits; calls by dose curve; also: nearly all actives have a fitted effect of over 70% in size
# NPR2 antag: hNpr2 antagonism, selectivity versus Npr1; shares compounds with NPR1 antag; HEK293 hNpr2 GloSensor cGMP luminescence, CNP-stimulated; Potency, µM (doses to about 57.6 µM), for inactives: top-dose activity change, negative = inhibition, hits mostly inhibitors; 1,400 compounds, 67% hits; calls by dose curve; also: nearly all actives have a fitted effect of over 70% in size
# FLuc inh counter: counter-screen for Npr1 antagonists: firefly luciferase inhibitors. shares compounds with NPR1 antag. purified FLuc enzyme, luminescence, Km substrate. Potency, µM (series often up to 57.6 µM), inactives show top-dose activity change, negative = inhibition, usual class: inhibitors. 1,400 compounds, 0.7% hits; also: 0% is about no effect
# GloSensor cGMP: reduces cGMP signal in GloSensor control cells. 1,400 compounds, 69% hits. shares compounds with NPR1 antag. Potency, µM (top dose mostly 57.6 µM), for the others: top-dose activity change, negative = inhibition, actives largely listed as inhibitors. HEK293 GloSensor cGMP, SNP-stimulated, luminescence; calls by dose curve; also: % is scaled to controls: 0 for no effect and ±100 for the full control effect; nearly all actives have a fitted effect of over 70% in size
# * hit, by the source's call; i = inactive; ? = inconclusive; · = no result shown; [ ] = dose if it differs, or a comment. Unless noted, calls follow the shape of the dose curve; as a rule, active = well fitted curve in the direction sought with a large enough effect; inconclusive = small, poorly fitted or top-dose-only effect, or another doubt; inactive = no such curve, though single readings can be large; an effect the other way counts as inactive or inconclusive. Potency is read from the fitted curve at half-maximal effect.
SMILES,GPT2 inhibitor,HEK293 tox,Luciferase inh,NPR1 antag,3T3 cytotox,Npr1 antag conf,NPR2 antag,FLuc inh counter,GloSensor cGMP
O=C(Nc1cccnc1)c1nc2c(o1)CCN(Cc1ccc(F)cc1F)CC2,3%[88.5 µM],?,i,32µM*,?,40µM*,40µM*,-24%[86.2 µM],35µM*
CCOc1ccccc1N1CCN(C(=O)CCn2ccn3nc4c(c3c2=O)CCCC4)CC1,i,-17%,i,?,-20%,?,?,1%,-2%
COc1ccc(-c2[nH]nc3ncc(-c4cccnc4)nc23)cc1F,-12%[88.5 µM],?,i,-3%[70.6 µM],?,·,·,·,·
O=C(NC1CCN(c2cc(-c3ccc(F)cc3)[nH]n2)CC1)c1cccc2[nH]ccc12,3%,40µM*,i,?,40µM*,?,?,-12%,-27%
CC(C)N1CCN(C(=O)c2cc3n(n2)CC(c2ccc(Br)cc2)OC3)CC1 (stereo unspecified),i,?,i,?,?,?,?,0%,?
COc1ccccc1-c1nnc2ccc(C(=O)NCc3ccc(Cl)cc3)cn12,3%,?,·,·,?,·,·,·,·
CCCc1nnc(C[C@@H]2C[C@@H](C(C)C)[C@H](CO)C=C2C)o1,-13%[88.5 µM],?,i,0%[70.6 µM],?,·,·,·,·
CN(C)c1cccc(C(=O)N2CCC(OCCOc3ccc(F)cc3)CC2)c1,i,?,i,13µM*,?,24µM*,24µM*,-16%,22µM*
O=c1[nH]c(C2CCCN(Cc3cccs3)C2)nc2ccc(F)cc12 (stereo unspecified),i,?,i,-3%,?,·,·,·,·
CC(C)(C)CC(=O)N1CCC2(CC1)C(=O)N(CC(=O)Nc1ccccc1)CN2c1ccccc1,-14%,?,i,0%,?,·,·,·,·
COc1ccc(C(=O)N2CCC(Cc3nc(-c4ccc(F)cc4)no3)CC2)cc1F,?,?,i,1.1µM*,?,1.1µM*,1.7µM*,0%,1.1µM*
CCOc1ccc(CC(=O)N2CCC(Cc3nc(-c4ccc(OC)cc4)no3)CC2)cc1OCC,i,?,i,16µM*,?,27µM*,22µM*,0%,24µM*
Cc1ccc(C2Cn3nnc(C(=O)N4CCN(C(=O)Cc5cccc(F)c5)CC4)c3CO2)cc1 (stereo unspecified),2%,?,i,11µM*,3%,22µM*,22µM*,1%,22µM*
COc1ccc(C2Cn3nnc(C(=O)N4CCN(C(=O)c5cccc(C)c5)CC4)c3CO2)cc1 (stereo unspecified),3%,8.9µM*,i,14µM*,?,19µM*,22µM*,5%,14µM*
CNC(=O)c1cc(C)nc2onc(C3CCN(C(=O)c4ccc(F)cc4)C3)c12 (stereo unspecified),·,-3%,·,·,-20%,·,·,·,·
C[S+](=O)([O-])CCn1ncc2cc(OCC3CCN(c4ncc(F)cn4)CC3)ccc21,·,·,·,·,·,13µM*,?,3%[86.2 µM],11µM*
Cn1ccc2c(C(=O)NCc3cccnc3)nc(Nc3ccccc3)cc21,i,63µM*,i,?,?,35µM*,35µM*,-24%[86.2 µM],31µM*
COc1ccc(C(=O)N2CCCN(c3cc(-c4ccc(Cl)cc4)[nH]n3)CC2)cc1F,?,?,i,?,25µM*,24µM*,22µM*,3%,24µM*
O=C(c1ccc(C(F)(F)F)cc1)N1CCCC2(CN[S+](=O)([O-])c3cccnc3N2)C1 (stereo unspecified),·,-3%,·,·,-11%,·,·,·,·
CCn1ccc(C(=O)N2CCC3(CC2)CC(N(C2CC2)S(=O)(=O)CC)CCO3)n1 (stereo unspecified),0%,-1%,·,·,?,·,·,·,·
O=C(CN1CCOc2c(O)cc(-c3csc4ccccc34)cc2C1)N1CCOCC1,i,?,i,-3%,?,·,·,·,·
Cc1ccccc1S(=O)(=O)N1CCCC(CCC(=O)Nc2cccc(Cl)c2)C1 (stereo unspecified),-22%,22µM*,i,11µM*,?,24µM*,27µM*,2%,27µM*
COc1ccc(C(C)NC(=O)c2cc3c(n2C)CCN(Cc2ccccc2)C3)cc1OC (stereo unspecified),4%,?,i,4%,-26%,·,·,·,·
COc1cccc(CCC(=O)N2CCC(Cc3nc(-c4ccc(F)cc4)no3)CC2)c1,i,?,i,11µM*,?,14µM*,17µM*,3%,11µM*
CCc1noc(-c2cn(C3CCN(C(=O)c4ccc(C(C)(C)C)cc4)C3)nn2)n1 (stereo unspecified),i,?,i,16µM*,?,24µM*,?,-6%,27µM*
SMILES,GPT2 inhibitor,HEK293 tox,Luciferase inh,NPR1 antag,3T3 cytotox,Npr1 antag conf,NPR2 antag,FLuc inh counter,GloSensor cGMP
Cc1nn(C)cc1C(C)NC(=O)CN1CCCc2nc(-c3ccccc3)ncc2C1=O (stereo unspecified),i,?,i,?,-25%,?,-29%,3%,-20%
O=C(c1ccc(F)cc1)C1CCN(CCn2c(=O)[nH]c3ccccc3c2=O)CC1,4%,·,·,·,·,·,·,·,·
Cc1ccccc1C(=O)N1CCN(C(=O)c2nnn3c2COC(c2ccc(Cl)cc2)C3)CC1 (stereo unspecified),i,?,i,?,?,27µM*,?,1%,?
O=C1NCc2ccccc2CC12CCCN2Cc1ccc(Br)cc1 (stereo unspecified),i,?,·,·,?,-21%,-25%,2%,2%
COc1ccc(CCNC(=O)CC(c2cccc(F)c2)c2cn(C)c3ccccc23)cc1OC (stereo unspecified),-22%,20µM*,i,18µM*,22µM*,24µM*,27µM*,4%,27µM*
COc1ccc(C2Cn3nnc(C(=O)N4CCN(C(=O)c5ccc(C)s5)CC4)c3CO2)cc1 (stereo unspecified),-1%,?,i,?,?,24µM*,24µM*,0%,24µM*
COc1ccc(C2=NOC3(CCN([S+](=O)([O-])c4cccc(C(F)(F)F)c4)C3)C2)cc1 (stereo unspecified),-8%,?,i,16µM*,?,?,31µM*,4%,?

# Screening results: PubChem, National Center for Advancing Translational Sciences (NCATS)
